The values below come from PubChem BioAssay (NCI).

Holding throughout (experiment): NCI-60 one-dose screen, 48 h (100 = growth as untreated, 0 = no growth, -100 = all killed)
The subject of experiment [1] is EKVX NSCLC. Conditions: 10 µM unless noted.
Experiment [2] has as its system SN12C renal. To be noted: 10 µM unless noted.
The test system of experiment [3] is UO-31 renal. Conditions: 10 µM unless noted.
Experiment [4] relates to TK-10 renal. Conditions: 10 µM unless noted.
Experiment [5] relates to ACHN renal. Conditions: 10 µM unless noted.
Experiment [6] relates to CAKI-1 renal. To be noted: 10 µM.
Experiment [7] has as its system A498 renal. Conditions: 10 µM unless noted.
Experiment [8] relates to CCRF-CEM leukemia. To be noted: 10 µM unless noted.
Experiment [9] has as its system MOLT-4 leukemia. To be noted: 10 µM unless noted.
The subject of experiment [10] is SR leukemia. Conditions: 10 µM unless noted.
Experiment [11] relates to RPMI-8226 leukemia. Conditions: 10 µM unless noted.
In experiment [12] the test system is OVCAR-8 ovarian. Conditions: 10 µM unless noted.
The test system of experiment [13] is OVCAR-5 ovarian. To be noted: 10 µM unless noted.
The subject of experiment [14] is OVCAR-4 ovarian. Conditions: 10 µM unless noted.
Experiment [15] relates to SK-OV-3 ovarian. Conditions: 10 µM unless noted.
Experiment [16] concerns HS 578T breast. To be noted: 10 µM unless noted.
The test system of experiment [17] is NCI/ADR-RES ovarian. Conditions: 10 µM unless noted.
In experiment [18] the test system is IGROV1 ovarian. Conditions: 10 µM unless noted.

This is part of a sample that, as a whole, favours compounds with a hit. Of some 83,000 tested, about 20% had one in any assay.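 Testing used 96-well plates and a 48-hour single-concentration exposure. Example: -40 means 40% of the starting cells died.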 Values without a mark were called inactive. Calls of active or inactive are those of the source. The calls were made as follows: active = growth percent below 10; inactive = the rest.

For the molecule `Clc1ccc(-c2csc(Nc3cccc(Nc4csc(-c5ccc(Cl)cc5)n4)c3)n2)cc1`, the growth in experiment [1] was 61.8%; in experiment [2], 63.1%; in experiment [3], 51.5%; in experiment [4], 98.2%; in experiment [5] it was 54.3%; in experiment [6], 51.9%. Besides, the growth is 67.8% in [7]; 94.1% in [8]; 60.7% in [9]; 96.8% in [10]; 86.3% in [11]; 87.3% in experiment [12]. For the same molecule, the growth was 77.5% in [13]; 76.5% in [14]; 79.3% in experiment [15]; 73.4% in [16]; 79.5% in experiment [17].
Turning to `COc1ccc(NC(=O)[C@H](C)NC(=O)OC(C)(C)C)cc1C(=O)Nc1cccc(-c2cc(=O)c3c(OC)c(OC)c(OC)cc3o2)c1`, the growth was 3.7% (active) in [1]; 2.23% (active) in experiment [2]; 16.8% in [3]; -3.36% (active) in experiment [4]; 10.3% in experiment [5]; 17.4% in experiment [6]. Moreover, the growth is -53.3% (active) in experiment [7]; 3.69% (active) in [8]; 7.83% (active) in experiment [9]; 8.47% (active) in experiment [10]; -39.4% (active) in [11]; -27.5% (active) in experiment [12]. In addition, the growth in experiment [13] was 3.94% (active); in [14], 21.3%; in [15], -17.8% (active); in [16] it was -9.5% (active); in [17], 61.4%.
With `COc1ccc([C@@H]2[C@@H](O)C(=O)N2c2cc(OC)c(OC)c(OC)c2)cc1`, the growth in experiment [1] is 51.2%; in [2] it was 24.6%; in [3] it was 29.9%; in [4], 74.5%; in [5] it was 26.8%; in experiment [6] it was 25.6%. Moreover, the growth in experiment [7] is -20.8% (active); in experiment [8] it was 24%; in experiment [11], 20.3%; in experiment [12], 2.57% (active); in experiment [13], 24.8%; in experiment [14] it was 59.3%. Besides, the growth in experiment [15] is 37.2%; in experiment [18], 27.9%; in experiment [16] it was 10.6%; in experiment [17], 13.9%.
Take `COc1ccc2c(c1)c(-c1nn3c(=O)cc(-c4ccccc4)nc3s1)cn2C`: the growth is 85.3% in [1]; 45.2% in [2]; 38.1% in [3]; 64.1% in experiment [4]; 44.3% in experiment [5]; 46.6% in [6]. The growth in experiment [7] was 4.32% (active); in experiment [8], 34.7%; in [11] it was 57.5%; in [12], 51%; in [13], 66%; in experiment [14], 67.4%. The growth in experiment [15] was 49.6%; in experiment [18] it was 54.3%; in experiment [16] it was 27%; in experiment [17], 27.8%.
`CS(=O)c1nccc(-c2c(-c3ccc(F)c(OCc4ccc(F)cc4)c3)nc3sccn23)n1` (stereo not drawn): the growth in [1] was 75.2%; in [2], 93.6%; in experiment [3], 89.3%; in experiment [4] it was 108%; in [5], 77.2%; in [6], 70.8%. Also, the growth was 88.2% in [7]; 45.8% in experiment [8]; -22.2% (active) in [10]; 20.2% in experiment [11]; 89.1% in experiment [12]; 100% in experiment [13]. Further, the growth is 101% in experiment [14]; 115% in experiment [15]; 17.7% in experiment [18]; 98.4% in experiment [16]; 107% in [17].
As to `COC(=O)c1nc(-c2ccc(C)cc2)oc1S(=O)(=O)N1CCN(c2oc(-c3ccccc3)nc2C#N)CC1`, the growth was 106% in [1]; 100% in experiment [2]; 94% in experiment [3]; 111% in [4]; 100% in experiment [5]; 97.4% in experiment [6]. The growth in [7] was 85.8%; in experiment [8], 39.8%; in experiment [11], 97.7%; in experiment [12], 102%; in [13], 108%; in experiment [14], 106%. For the same molecule, the growth in [15] was 119%; in [18] it was 106%; in [16], 108%; in experiment [17] it was 103%.
Take `COc1cc2c3c(n(CCCNCC4CC4)c(=O)c2cc1OC)-c1cc2c(cc1C3=O)OCO2`: the growth in [1] was 66%; in experiment [2], 44.6%; in [3] it was 49.8%; in experiment [4] it was 72.5%; in [5], -73.1% (active); in experiment [6], -72.5% (active). Besides, the growth in experiment [7] was 68.6%; in [8], -9.44% (active); in experiment [11] it was -42.8% (active); in experiment [12], -60.5% (active); in experiment [13], -66.8% (active); in [14], 1.27% (active). Besides, the growth in experiment [15] is 8.75% (active); in [18] it was 56%; in [16], 95.3%; in experiment [17], -13.6% (active).
Consider `C/C(=C(/c1ccc(O)cc1)c1ccc(OCCN2CCCC2)cc1)c1ccc(Cl)cc1`, for which the growth is 57.4% in experiment [1]; 66% in experiment [2]; 53.8% in [3]; 84.5% in [4]; 33.7% in experiment [5]; 41.9% in experiment [6]. Further, the growth in [7] is 56.5%; in experiment [8] it was 43.6%; in experiment [11] it was -4.71% (active); in experiment [12], 64.6%; in [13] it was 60.1%; in experiment [14], 65.4%. Moreover, the growth in experiment [15] is 76.7%; in [18], 55.4%; in experiment [16], 48.4%; in [17], 64.2%.
On to `CS(=O)(=O)c1nccc(-c2c(-c3ccc(F)c(OCc4ccccc4)c3)nc3sccn23)n1`, for which the growth was 87.6% in experiment [1]; 97.5% in experiment [2]; 86% in experiment [3]; 101% in experiment [4]; 93.4% in [5]; 93.6% in [6]. For the same molecule, the growth in experiment [7] was 80.3%; in experiment [8], 54.7%; in [9] it was 74%; in experiment [10], 16.6%; in experiment [11], 43.3%; in experiment [12], 99.6%. Also, the growth was 100% in [13]; 104% in [14]; 117% in experiment [15]; 91.3% in experiment [16]; 99.9% in [17].
